This note sets out measurements from PubChem BioAssay AID720706 (Broad Institute, 2013).

About 5,500 (1.6%) of roughly 350,000 compounds were called active.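 How the source made its calls: active means significant combined selectivity score with lowered wild-type GFP, culture density cut under 30%, mutant RFP and density less affected; inactive means any of these conditions unmet.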 The list comes from a sample in which actives are over-represented; it also holds similar structures and randomly drawn compounds.

A short description of this assay: reduced GFP signal of wild-type E. coli, primary screen, bacterial rRNA inhibitor project, GFP/RFP fluorescence, OD600, single point (AID 720706). The following applies: E. coli WT GFP vs humanized-ribosome RFP mutants, 24 h; GFP signal change (wild-type ribosome): stronger effect = lower value, DMSO median 0, no signal -100; OD600 change: measured here: OD600 growth, DMSO median 0, no signal -100; RFP signal change: measured here: RFP humanized mutant strains, DMSO median 0, no signal -100, concentration not given here.
Turning to `COc1ccccc1NC(=O)N[C@H]1CC[C@@H](CCn2cc(C3(O)CCCC3)nn2)O[C@@H]1CO`, the GFP signal change (wild-type ribosome) is -0.097% (inactive), the OD600 change is 0.829% and the RFP signal change was -2.3%.

On to `COc1ccc(Cl)cc1NC(=O)NC(C)C(C)(C)C` (configuration not stated), for which the GFP signal change (wild-type ribosome) is -0.51% (inactive), the OD600 change stood at 1.25% and the RFP signal change stood at 0.006%.

Turning to `CN(/N=C/c1ccccc1)C(=S)c1ccccc1`, the GFP signal change (wild-type ribosome) is -28.9% (active), the OD600 change is -13.5% and the RFP signal change is -2.92%.

As to `CCCN(C)C[C@@H]1OCCCC[C@H](C)Oc2ccc(NS(=O)(=O)c3ccc(C)cc3)cc2C(=O)N([C@H](C)CO)C[C@@H]1C`, the GFP signal change (wild-type ribosome) was -0.00475% (inactive), the OD600 change is -4.83% and the RFP signal change was 1.63%.

Regarding `Cc1cc(C(=O)COC(=O)C2CC2)c(C)n1-c1ccc(F)cc1`, the GFP signal change (wild-type ribosome) was -25.1% (active), the OD600 change is -8.48% and the RFP signal change was -5.46%.

`COc1ccc2c3c([nH]c2c1)[C@@H](CO)N(C(=O)c1ccccc1)CC31CCN(C(=O)Nc2cccc(F)c2)CC1`: the GFP signal change (wild-type ribosome) was -4.87% (inactive), the OD600 change was -13.4% and the RFP signal change turned out to be 1.11%.

Turning to `CO[C@@H](CN(C)C(=O)c1cnccn1)[C@H](C)CN([C@H](C)CO)S(=O)(=O)c1ccc(C)cc1`, the GFP signal change (wild-type ribosome) was 1.87% (inactive), the OD600 change is 2.69% and the RFP signal change was -1.48%.

Turning to `CN(Cc1ccccc1)C(=O)CSc1nc2ccccc2[nH]1`, the GFP signal change (wild-type ribosome) is -2.78% (inactive), the OD600 change was 2.36% and the RFP signal change stood at -0.812%.

Regarding `COc1ccccc1CC(=O)NCCc1c[nH]c2ccccc12`, the GFP signal change (wild-type ribosome) was -17.2% (active), the OD600 change is -2.84% and the RFP signal change came to 2.84%.

For the compound `CCOc1ccc2sc(NS(=O)(=O)c3ccc(N)cc3)nc2c1`, the GFP signal change (wild-type ribosome) was -24.1% (active), the OD600 change is -5.58% and the RFP signal change came to -5%.

`CCCNC(=O)N1[C@H](CO)[C@H]2c3ccccc3N(C(=O)Nc3cccc(Cl)c3)C[C@H]21`: the GFP signal change (wild-type ribosome) is -57.4% (inactive), the OD600 change turned out to be -71.6% and the RFP signal change was -12.8%.

As for `CS(=O)(=O)N1CCc2cc(C(=O)Nc3ccccc3)ccc21`, the GFP signal change (wild-type ribosome) was 5.39% (inactive), the OD600 change was found to be 2.75% and the RFP signal change is 3.33%.

As for `S=C(NNC(=S)NC1CC2C=CC1C2)NC1CC2C=CC1C2` (configuration not stated), the GFP signal change (wild-type ribosome) was -47.5% (active), the OD600 change was -15.1% and the RFP signal change is -13.4%.

For `COc1cccc(CC(=O)N2CCN(C(=O)C(=O)c3cccc(C(F)(F)F)c3)CC2)c1`, the GFP signal change (wild-type ribosome) was -2.93% (inactive), the OD600 change was found to be -8.1% and the RFP signal change was 7.12%.

As for `Cc1ccc(/C(N)=N/OC(=O)COc2ccc(Cl)c(C)c2)cc1`, the GFP signal change (wild-type ribosome) was 6.91% (inactive), the OD600 change worked out at 1.73% and the RFP signal change is -7.27%.

For `CC(C)NC(=O)Nc1ccc2c(c1)C(=O)N(C)[C@@H]1CC[C@H](CC(=O)NCC3CCCCC3)O[C@@H]1CO2`, the GFP signal change (wild-type ribosome) was -0.35% (inactive), the OD600 change was -6% and the RFP signal change was determined as 0.584%.

For the compound `CCN(CC)S(=O)(=O)c1ccc(N2CCOCC2)c(NC(=O)c2ccc(=O)n(C)n2)c1`, the GFP signal change (wild-type ribosome) was 18.6% (inactive), the OD600 change is 11.8% and the RFP signal change was -3.6%.

In the case of `Cc1snc(SCc2c(F)cccc2Cl)c1C#N`, the GFP signal change (wild-type ribosome) was -4.85% (inactive), the OD600 change came to -10.8% and the RFP signal change was -3.63%.

Take `O=C(NC(=S)NC1CCS(=O)(=O)C1)c1cccc([N+](=O)[O-])c1` (configuration not stated): the GFP signal change (wild-type ribosome) is 3.91% (inactive), the OD600 change was determined as 8.03% and the RFP signal change stood at -1.87%.

Turning to `Cc1ccc(C)c(NC(=O)c2ccc3nccnc3c2)c1`, the GFP signal change (wild-type ribosome) is 4.03% (inactive), the OD600 change is 7.77% and the RFP signal change is -0.371%.

`CC(C)NC(=O)N(C)C[C@H]1OCc2ccccc2-c2c(n(C)c3ccccc23)C(=O)N([C@H](C)CO)C[C@@H]1C`: the GFP signal change (wild-type ribosome) is 0.94% (inactive), the OD600 change turned out to be 5.88% and the RFP signal change was -4.42%.

In the case of `CN(C)CCOCCOc1ccc(Cl)c2ccccc12`, the GFP signal change (wild-type ribosome) is -18.5% (active), the OD600 change was -8.69% and the RFP signal change was 3.22%.

With `COc1ccc(NC(=O)N(C)C[C@@H]2OCCCC[C@H](C)Oc3ccc(NS(=O)(=O)c4cn(C)cn4)cc3C(=O)N([C@@H](C)CO)C[C@@H]2C)cc1`, the GFP signal change (wild-type ribosome) was -1.73% (inactive), the OD600 change was determined as -0.21% and the RFP signal change is 1.12%.

In the case of `O=C(C[C@@H]1CC[C@@H](NC(=O)C2CCOCC2)[C@H](CO)O1)Nc1ccc(-c2ccccc2)cc1`, the GFP signal change (wild-type ribosome) is -6.86% (inactive), the OD600 change was -2.81% and the RFP signal change was -1.67%.

For `CCOc1ccc2nc(C(=O)N3CCCC(C)C3)sc2c1` (configuration not stated), the GFP signal change (wild-type ribosome) is -6.88% (inactive), the OD600 change is -10.3% and the RFP signal change was -0.532%.

Turning to `OC[C@@H]1CN(Cc2ccc(-c3ccccc3)cc2)C[C@H](n2cnc3c(NC4CCCC4)ncnc32)O1`, the GFP signal change (wild-type ribosome) was -21.9% (active), the OD600 change is -14.8% and the RFP signal change came out at -2.32%.

As to `CN1CCN(C(=O)C[C@H]2CC[C@@H]3[C@H](COC[C@@H](O)CN3CC3CCCC3)O2)CC1`, the GFP signal change (wild-type ribosome) was -1.31% (inactive), the OD600 change was found to be 7.95% and the RFP signal change was -2.61%.

As to `O=C(CN1CCOCC1)Nc1cccc([N+](=O)[O-])c1`, the GFP signal change (wild-type ribosome) is 31.7% (inactive), the OD600 change came out at 26.8% and the RFP signal change is 1.38%.

Take `C[C@H](CO)N1C[C@H](C)[C@H](CN(C)C(=O)Nc2ccc(C(F)(F)F)cc2)Oc2ccc(NS(=O)(=O)c3ccccc3)cc2CC1=O`: the GFP signal change (wild-type ribosome) is 2.52% (inactive), the OD600 change stood at -0.79% and the RFP signal change was 1.4%.

With `C=CCOC(=O)c1ccccc1C(=O)OCC=C`, the GFP signal change (wild-type ribosome) was 7.54% (inactive), the OD600 change stood at 7.92% and the RFP signal change was 12%.

As for `CCNC(=O)[C@@H]1[C@@H](CO)[C@@H]2Cn3c(ccc(-c4ccncc4)c3=O)[C@@H]2N1Cc1cc(F)ccc1F`, the GFP signal change (wild-type ribosome) is 2.37% (inactive), the OD600 change was 8.82% and the RFP signal change was 1.07%.

For `Cn1c(SCC(=O)c2cccs2)nnc1-c1ccco1`, the GFP signal change (wild-type ribosome) was 1.2% (inactive), the OD600 change is 2.27% and the RFP signal change worked out at 0.555%.

On to `Cc1ccc(S(=O)(=O)N[C@H]2CC[C@@H](CC(=O)NCCCN(C)C)O[C@H]2CO)cc1`, for which the GFP signal change (wild-type ribosome) is 4.5% (inactive), the OD600 change is 5.89% and the RFP signal change was -1.14%.

As for `COc1ccc(/C=N/NC(=O)C2CC2)c(OC)c1OC`, the GFP signal change (wild-type ribosome) is 20.9% (inactive), the OD600 change was 9.1% and the RFP signal change is -1.71%.
